The panel holds about 83,000 compounds, 20% with a hit somewhere; the sample as a whole holds those more often.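 In brief: 96-well plates, 48 h treatment, single concentration, percent growth endpoint.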 Values without a mark were called inactive. Active and inactive are the calls of the source. How the source made its calls: active means growth percent below 10; inactive means the rest.
Legend:
Experiment in all cases: NCI-60 one-dose screen, 48 h (100 = growth as untreated, 0 = no growth, -100 = all killed)
NCI-H23 lung = conditions: 10 µM unless noted
786-0 renal = conditions: 10 µM unless noted
DU-145 prostate = conditions: 10 µM unless noted
MDA-MB-231 breast = conditions: 10 µM unless noted
SF-268 CNS = conditions: 10 µM unless noted
SF-539 CNS = conditions: 10 µM unless noted
M14 melanoma = conditions: 10 µM unless noted
HCT-15 colon = conditions: 10 µM
UACC-62 melanoma = conditions: 10 µM unless noted
LOX IMVI melanoma = conditions: 10 µM unless noted
SK-MEL-28 melanoma = conditions: 10 µM unless noted
ACHN renal = conditions: 10 µM unless noted
OVCAR-5 ovarian = conditions: 10 µM unless noted
OVCAR-3 ovarian = conditions: 10 µM unless noted
NCI/ADR-RES ovarian = conditions: 10 µM unless noted
T-47D breast = conditions: 10 µM unless noted
MDA-MB-435 melanoma = conditions: 10 µM unless noted
SW-620 colon = conditions: 10 µM unless noted
MCF7 breast = conditions: 10 µM unless noted
KM12 colon = conditions: 10 µM unless noted

Structure (SMILES)	growth (NCI-H23 lung)	growth (786-0 renal)	growth (DU-145 prostate)	growth (MDA-MB-231 breast)	growth (SF-268 CNS)	growth (SF-539 CNS)	growth (M14 melanoma)	growth (HCT-15 colon)	growth (UACC-62 melanoma)	growth (LOX IMVI melanoma)	growth (SK-MEL-28 melanoma)	growth (ACHN renal)	growth (OVCAR-5 ovarian)	growth (OVCAR-3 ovarian)	growth (NCI/ADR-RES ovarian)	growth (T-47D breast)	growth (MDA-MB-435 melanoma)	growth (SW-620 colon)	growth (MCF7 breast)	growth (KM12 colon)
CC(C)(C)[Si](C)(C)OC1[C@@H](O[Si](C)(C)C(C)(C)C)[C@@H](CNC(=O)NC(=O)CF)O[C@H]1n1cnc2c(NC(=O)Nc3ccccc3)ncnc21 (stereo not given in full)	64.7%	61.4%	47.6%	85.9%	26.6%	92.6%	73.2%	80.7%	76.6%	12.2%	93.2%	71.8%	91.5%	19.8%	71%	71.9%	70.5%	33.8%	19%	28.5%
COc1cc(C2CC(=O)Nc3nc(N)[se]c32)c(OC)c2c1OCO2 (stereo not given)	99.7%	105%	103%	96.3%	107%	91%	85.1%	101%	99.3%	104%	104%	99.1%	108%	114%	109%	89%	99%	110%	94.1%	70.3%
CCN1CC2(CN(CC)C1=S)C(=O)NC(=O)NC2=O	98.9%	90.3%	97.6%	110%	95.1%	107%	88.9%	99.9%	101%	103%	105%	99%	114%	107%	97.4%	90.4%	103%	97.4%	92.5%	94.1%
CN(Cc1cccnc1)N=O	96.3%	107%	108%	103%	95.5%	96.8%	97.4%	100%	98.3%	93.5%	108%	103%	99.8%	101%	100%	90.7%	103%	98.2%	95.9%	102%
CNC(=O)Oc1cc(C(C)C)ccc1Sc1ccc(C(C)C)cc1OC(=O)NC	76.4%	105%	72.8%	58.4%	60.2%	56.8%	89.2%	28.6%	47.2%	62.2%	66.3%	81.6%	95.7%	69.2%	54.1%	77.7%	4.24% (active)	43.6%	58.8%	57.9%
OC1(c2ccccc2F)c2ccccc2C2=NCCN21 (stereo not given)	86.7%	96.6%	113%	109%	116%	100%	107%	108%	96%	96.9%	109%	114%	98.6%	87.9%	86.6%	104%	110%	96.8%	103%	105%
S=P(N1CCCCCC1)(N1CC1)N1CC1	102%	103%	112%	96.4%	96.8%	102%	103%	118%	98.3%	103%	116%	104%	107%	112%	104%	94.5%	109%	108%	94%	105%
CC(CC(C#N)(c1ccccc1)c1ccccc1)N1CCOCC1 (stereo not given)	106%	112%	105%	94.4%	101%	101%	114%	102%	80.4%	102%	123%	102%	89.5%	105%	106%	90%	118%	106%	122%	104%
COC[CH2][Hg][C]#[C][Hg][CH2]COC	71%	41.7%	87.6%	–	93.7%	90.7%	73.2%	97.1%	106%	17.5%	90.1%	98.7%	116%	113%	102%	91.7%	43%	108%	55.3%	85.5%
COc1cccc2c1C(=O)c1c(O)c3c(c(O)c1C2=O)CC(O)(/C(C)=N/NC(=O)CCC(=O)N/N=C(\C)C1(O)Cc2c(O)c4c(c(O)c2C(OC2CC(N)C(O)C(C)O2)C1)C(=O)c1c(OC)cccc1C4=O)CC3OC1CC(N)C(O)C(C)O1 (stereo not given)	-44.8% [5 µM] (active)	-14.4% [5 µM] (active)	-30.5% [5 µM] (active)	8.46% [5 µM] (active)	-17.3% [5 µM] (active)	-39.2% [5 µM] (active)	-55.7% [5 µM] (active)	–	-85.4% [5 µM] (active)	-35.3% [5 µM] (active)	-56.3% [5 µM] (active)	-34.9% [5 µM] (active)	-15.4% [5 µM] (active)	-47.3% [5 µM] (active)	71.8% [5 µM]	-24.2% [5 µM] (active)	-85.2% [5 µM] (active)	-23.5% [5 µM] (active)	2.38% [5 µM] (active)	-29.8% [5 µM] (active)
CCOC(=O)C1(c2ccccc2)CCN(CC(=O)c2ccc(NC(C)=O)cc2)CC1	–	110%	123%	102%	116%	113%	93.6%	108%	94%	88.8%	124%	96%	100%	128%	107%	88.2%	106%	104%	107%	112%
n1nc(-c2nonc2-c2nn[nH]n2)n[nH]1	102%	99%	103%	105%	122%	115%	115%	106%	107%	103%	106%	115%	108%	150%	104%	105%	97.7%	107%	101%	118%
CCC(CC)(c1ccccc1)C(OC(N)=O)c1ccccc1 (stereo not given)	79.9%	82.9%	98.4%	94.7%	93.9%	103%	83.6%	80%	–	77.8%	85.4%	87.4%	111%	89%	79.9%	82.2%	50.6%	81%	81.9%	83.8%
CC[C@]12C=CCN3CC[C@@]4(c5ccc(OC)cc5N(C)[C@H]4[C@@](O)(C(=O)OC)[C@@H]1OC(=O)CCCN1CCN(CCCC(=O)O[C@@H]4[C@]5(CC)C=CCN6CC[C@@]7(c8ccc(OC)cc8N(C)[C@H]7[C@@]4(O)C(=O)OC)[C@@H]65)CC1)[C@@H]32	-80.6% (active)	-81.9% (active)	-90.6% (active)	-89.6% (active)	-82.6% (active)	-95.5% (active)	-80.6% (active)	-74.3% (active)	-87.7% (active)	-89.1% (active)	-91.6% (active)	-83.3% (active)	-87.8% (active)	-85.2% (active)	-40.6% (active)	-68.3% (active)	-89.3% (active)	-81.9% (active)	-83.8% (active)	-73.9% (active)
N#[N+]c1nc2nc(N)[nH]c(=O)c2[nH]1	103%	102%	105%	107%	104%	101%	100%	97.9%	97.7%	98.5%	111%	99.6%	104%	113%	101%	100%	100%	97.9%	90.7%	108%
C/C(=N/OC(=O)N(C)C)c1ccc(Cl)cc1Cl	–	100%	109%	116%	103%	95.9%	106%	105%	98.7%	97.8%	110%	98.7%	106%	99.5%	96.7%	96.7%	96%	106%	95%	108%
